# Structures can show the parent of a compound that is named as a salt.
# Test system: A549-ACTB-RAB5A
# Assay: lowest phenotypically active concentration; higher = less potent
# Details: treatment time: 24 h
# Method in brief: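 Two criteria together defined phenotypic activity: deviation and reproducibility. Deviation meant ≥3 of 4 wells beyond the 95th percentile of Euclidean distances in solvent control wells, and reproducibility meant a median replicate Pearson correlation above the 95th percentile of non-replicates. Wells had been treated for 24 h at 0.3, 1, 3 or 9 µM in fifteen gene-edited A549, HepG2 and WPMY1 reporter lines before live imaging.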
row,Structure (SMILES),lowest phenotypically active concentration [µM]
1,CC[C@H]1CN2CC[C@H]1C[C@@H]2[C@@H](O)c1ccnc2ccc(OC)cc12 [Hydroquinidine HCl],9
2,COc1cc2c(c(OC)c1OC)-c1ccc(O)c(=O)cc1[C@@H](N)CC2 [Trimethylcolchicinic acid],9
3,C[C@@]1(CO)[C@H](O)CC[C@@]2(C)[C@H]1CC[C@H]1C[C@@H]3C[C@@]12CC[C@]3(O)CO [Aphidicolin],≤ 0.3
4,COC(=O)[C@@]1(O)C[C@H]2O[C@]1(C)n1c3ccccc3c3c4c(c5c6ccccc6n2c5c31)C(=O)NC4,≤ 0.3
5,COc1ccc(N(C(=O)Oc2c(C)cccc2C)c2ccnc(Nc3ccc(N4CCN(C)CC4)cc3)n2)c(OC)c1,1
6,COc1ccc2c(c[n+](C)c3c4cc5c(cc4ccc23)OCO5)c1OC [Chelerythrine chloride],3
7,CC[C@@H]1C=CC=CC[C@H](C)[C@@H](O)[C@](C)(O)C(=O)[C@H](C)[C@@H](O)[C@H](C)C(=O)[C@H](C)[C@@H](O)[C@H](C)C=CC(=O)O[C@H]2[C@@H](C)[C@@H](CC1)O[C@@]1(CC[C@@H](C)[C@@H](C[C@H](C)O)O1)[C@@H]2C [Oligomycin A],≤ 0.3
8,CC(C)[C@@]1(NC(=O)[C@@H]2C[C@@H]3c4cccc5[nH]cc(c45)C[C@H]3N(C)C2)O[C@@]2(O)[C@@H]3CCCN3C(=O)[C@H](Cc3ccccc3)N2C1=O [Dihydroergocristine mesylate],9
9,O=c1[nH]c2ccccc2n1C1CCN(CCCC(c2ccc(F)cc2)c2ccc(F)cc2)CC1 [pimozide],9
10,C[C@]12CC[C@H]3[C@@H](CC[C@]4(O)C[C@@H](O)CC[C@]34C=O)[C@@]1(O)CC[C@@H]2C1=CC(=O)OC1 [Strophanthidin],≤ 0.3
11,CN1CCC2=C[C@H](O)[C@H]3OC(=O)c4cc5c(cc4[C@H]3[C@@H]21)OCO5 [Hippeastrine hydrobromide],9
12,C=C1[C@@H](O)C2C=CC[C@H](C)C(=O)[C@](C)(O)C=C[C@@H](OC(C)=O)[C@]23C(=O)N[C@H](Cc2ccccc2)[C@@H]3[C@@H]1C (some centres not stated) [Cytochalasin D],≤ 0.3
13,COc1ccc(C[C@H]2NC[C@H](O)[C@H]2OC(C)=O)cc1 [Anisomycin],≤ 0.3
14,C[C@@H]1CC[C@H]2[C@@H](C)C(=O)O[C@@H]3O[C@@]4(C)CC[C@@H]1[C@]32OO4 [Artemisinin],3
15,O=C1NC(=O)c2c1c1c3ccccc3n3c1c1c2c2ccccc2n1C1CCC3O1,≤ 0.3
16,Cc1sc2c(c1C)C(c1ccc(Cl)cc1)=N[C@@H](CC(=O)OC(C)(C)C)c1nnc(C)n1-2,≤ 0.3

row,Structure (SMILES),lowest phenotypically active concentration [µM]
1,CN1C[C@H](C(=O)N[C@]2(C)O[C@@]3(O)[C@@H]4CCCN4C(=O)[C@H](Cc4ccccc4)N3C2=O)C[C@@H]2c3cccc4[nH]cc(c34)C[C@H]21.CN1C[C@H](C(=O)N[C@]2(C)O[C@@]3(O)[C@@H]4CCCN4C(=O)[C@H](Cc4ccccc4)N3C2=O)C[C@@H]2c3cccc4[nH]cc(c34)C[C@H]21 [dihydroergotamine],9
2,C[C@@]12C(=O)OC(=O)[C@]1(C)[C@H]1CC[C@@H]2O1 [Cantharidin],3
3,COc1cc2c(c(OC)c1OC)-c1ccc(OC)c(=O)cc1[C@@H](NC(C)=O)CC2 [colchicine],≤ 0.3
4,CC(C)(O)[C@H]1O[C@H]2CC[C@@]3(C)[C@@](O)(CC[C@H]4Cc5c([nH]c6ccccc56)[C@@]43C)C2=CC1=O [paxilline],9
5,N#CC(C#N)=NNc1cccc(Cl)c1,9
6,Cc1c(C(=O)Nc2cccc(C(F)(F)F)c2)cc(-c2ccccc2)n1CCCN1CCOCC1,9
7,CCN1CCN(C(=O)Cc2ccc(Nc3ncc(F)c(Nc4ccc(C(=O)Nc5ccccc5Cl)cc4)n3)cc2)CC1,1
8,O=C(NCCN1CCC2(CC1)C(=O)NCN2c1cccc(F)c1)c1ccc(F)c(F)c1 [ML 298 hydrochloride],3
9,CCn1cnc2c(Nc3cccc(Cl)c3)nc(N[C@H]3CCCC[C@H]3N)nc21,1
10,O=C(Nc1ccncc1)C(=O)c1cn(Cc2ccc(Cl)cc2)c2ccccc12 [Indibulin],≤ 0.3
11,CC[C@@H](C(=O)[C@@H](C)[C@@H](O)[C@H](C)[C@@H]1O[C@@H]([C@@H](CC)C(=O)O)CC[C@@H]1C)[C@H]1O[C@]2(C=C[C@@H](O)[C@]3(CC[C@@](C)([C@H]4CC[C@](O)(CC)[C@H](C)O4)O3)O2)[C@H](C)C[C@@H]1C [Salinomycin Sodium],≤ 0.3
12,CN1C[C@H](C(=O)N[C@]2(C)O[C@@]3(O)[C@@H]4CCCN4C(=O)[C@H](Cc4ccccc4)N3C2=O)C=C2c3cccc4[nH]cc(c34)C[C@H]21 [ergotamine],9
13,N#CC(C#N)=NNc1ccc(OC(F)(F)F)cc1,9
14,COC1=CC(C)=C[C@@H](C)[C@@H](O)[C@@H](C)CC(C)=CC=C[C@H](OC)[C@@H]([C@@H](C)[C@@H](O)[C@H](C)[C@@]2(O)C[C@@H](O)[C@H](C)[C@@H](C(C)C)O2)OC1=O [Bafilomycin A1],≤ 0.3
15,COc1cc([C@@H]2c3cc4c(cc3[C@H](O)[C@H]3COC(=O)[C@H]23)OCO4)cc(OC)c1OC [Podophyllotoxin],≤ 0.3
16,CC[C@]12C=CCN3CC[C@]4(C(=C(C(=O)OC)C1)Nc1ccccc14)[C@@H]32 [Tabersonine dichlorhydrate],9
